Measured values reported in ChEMBL document CHEMBL1961873, “Compounds: GSK PKIS; Assays: Nanosyn kinase panel” (2012).

test system: Serine/threonine-protein kinase B-raf (Homo sapiens), P15056 [V600E]; conditions: at 1 µM
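Further: enzyme inhibition of the BRAF V599E mutant kinase, given as mean percent inhibition, screened within the GSK PKIS kinase inhibitor set.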

Serine/threonine-protein kinase B-raf (Homo sapiens), P15056 [V600E], sequence (P15056 whole entry V600E): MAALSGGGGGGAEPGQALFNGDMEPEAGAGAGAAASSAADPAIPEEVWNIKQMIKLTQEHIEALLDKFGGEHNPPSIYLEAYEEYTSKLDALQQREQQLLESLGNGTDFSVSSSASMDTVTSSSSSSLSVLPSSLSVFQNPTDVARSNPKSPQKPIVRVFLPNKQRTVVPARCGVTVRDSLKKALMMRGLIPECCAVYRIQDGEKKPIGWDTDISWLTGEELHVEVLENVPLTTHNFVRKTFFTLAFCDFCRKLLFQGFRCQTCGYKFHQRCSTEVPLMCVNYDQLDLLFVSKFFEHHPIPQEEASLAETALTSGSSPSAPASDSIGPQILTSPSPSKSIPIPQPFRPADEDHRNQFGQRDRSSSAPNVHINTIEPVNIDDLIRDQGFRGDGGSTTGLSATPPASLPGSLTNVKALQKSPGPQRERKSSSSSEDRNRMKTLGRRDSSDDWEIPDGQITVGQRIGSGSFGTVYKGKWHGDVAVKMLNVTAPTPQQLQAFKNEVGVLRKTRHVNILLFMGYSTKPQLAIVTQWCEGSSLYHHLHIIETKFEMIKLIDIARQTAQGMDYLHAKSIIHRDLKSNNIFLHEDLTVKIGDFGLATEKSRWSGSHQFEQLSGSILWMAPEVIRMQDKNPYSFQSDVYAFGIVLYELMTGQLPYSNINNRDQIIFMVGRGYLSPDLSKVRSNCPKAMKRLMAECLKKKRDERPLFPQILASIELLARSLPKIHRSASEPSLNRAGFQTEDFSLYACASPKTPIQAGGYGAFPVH

Compound	inhibition [%]
COc1ccc(-c2cc3c(N)ncnc3o2)cc1	1.67
COc1cccc(-n2ncc3c(N/N=C/c4ccc(F)cc4)ncnc32)c1	7.05
Nc1ncc(-c2cccc(S(N)(=O)=O)c2)c2scc(-c3ccc(F)c(Cl)c3)c12	10.1
COc1cccc(-c2c[nH]c3c(N/N=C/c4ccncc4)ncnc23)c1	11.2
CN(C)CCOc1ccc(-c2nc(-c3ccncc3)c(-c3ccc4c(c3)CC/C4=N\O)[nH]2)cc1	90.1
Clc1ccc(-c2nn3ncccc3c2-c2ccnc(Nc3ccccc3)n2)cc1	5.6
CCN1CCC(CC(=O)Nc2n[nH]c3nnc(-c4cccc(F)c4F)cc23)CC1	1.57
CCCN(CCS(C)(=O)=O)Cc1ccc(-c2ccc3ncnc(Nc4ccc(OCc5cccc(F)c5)c(Cl)c4)c3c2)o1	3.85
NS(=O)(=O)c1ccc(Nc2ncc(-c3ccccc3)o2)cc1	6.08
Fc1cccc(COc2ccc(Nc3ncnc4sc(-c5ccco5)cc34)cc2Cl)c1	3.4
c1cc(-c2cnn3nc(N4CCOCC4)ccc23)nc(NC2CC2)n1	9.04
Nc1nc(-c2cccc(Cl)c2)c(-c2ccc3ncccc3n2)s1	8.63
COc1ccc(-c2oc3ncnc(N)c3c2-c2ccc(NC(=O)Nc3cc(C(F)(F)F)ccc3F)cc2)cc1	23.9
Cc1ccc(O)cc1Nc1ccnc2cc(-c3ccccn3)ccc12	9.49
Fc1ccc(-c2nn3ccccc3c2-c2ccncc2)cc1	4.72
Cc1ccc2c(-c3ccnc(Nc4ccccc4)n3)c(-c3ccc(F)cc3)nn2n1	13
COC(=O)c1sc(-n2cnc3cc(OC)c(OC)cc32)cc1OCc1ccccc1C(F)(F)F	6.69

Compound	inhibition [%]
CC(C)(CO)CNC(=O)c1ccc2c(c1)/C(=N/Nc1ccc(S(N)(=O)=O)cc1)C(=O)N2	44.1
COc1ccc2[nH]c3c4[nH]c5ccc(OC)cc5c4c4c(c3c2c1)C(=O)NC4=O	6.69
COc1ccc(-c2nn3ncccc3c2-c2ccnc(Nc3ccc4c(c3)OCCO4)n2)cc1	4.88
NS(=O)(=O)c1ccc(N/N=C2\C(=O)Nc3ccc4ncccc4c32)cc1	60.8
CCc1nn2ncccc2c1-c1ccnc(NC2CC2)n1	3.79
CCNC(=O)O[C@H]1CN[C@H](C#Cc2cc3ncnc(Nc4ccc(OCc5cccc(F)c5)c(Cl)c4)c3s2)C1	2.23
O=C(Nc1n[nH]c2cc(-c3ccc(F)cc3)ccc12)C1CC1	5.12
CN1CCC(n2cnc(-c3ccc(F)cc3)c2-c2ccnc(Nc3ccccc3)n2)CC1	6.57
COc1cc(N2CCN(C(C)C)CC2)ccc1Nc1nc(Nc2ccc(F)cc2C(N)=O)c2cc[nH]c2n1	13.7
CC(=O)NCc1cccc(C#Cc2cncnc2Nc2ccc(OCc3cccc(F)c3)c(Cl)c2)c1	0.73
CCCN1CCC(c2ccc(Nc3nc(Nc4cc(F)ccc4C(N)=O)c4cc[nH]c4n3)c(OC)c2)CC1	37.4
CN1CCC(n2cnc(-c3ccc(F)cc3)c2-c2ccnc(N)n2)CC1	5.35
CC1=C(C(=O)Nc2cc(Cl)c3[nH]ncc3c2)C(c2ccc(C(F)(F)F)cc2)CC(=O)N1 (stereo not drawn)	35.6
Fc1ccc(-c2nn3ncccc3c2-c2ccnc(Nc3ccc4c(c3)OCCO4)n2)cc1	21.5
Cc1cccc2c1NC(=O)/C2=N\Nc1ccc(S(N)(=O)=O)cc1	3.31
Nc1nc(-c2ccc(F)cc2)c(-c2ccc3ncccc3n2)s1	7.92
